Test [1] has as its target Muscarinic acetylcholine receptor M1 (Rattus norvegicus) (UniProt P08482). The test can be described thus: qHTS Assay for Antagonists of Acetylcholine Muscarinic M1 Receptor: Kinetic Measurement of Intracellular Calcium Response (AID 943). Note: nearly all actives have a fitted effect of over 75% in size. Note: potency is the fitted concentration of half-maximal effect. Summed up: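 Antagonism is measured as inhibition of the carbachol-evoked calcium rise in CHO cells transfected with rat M1. Cells are dye-loaded, exposed to compound for 10 min, then stimulated with 100 nM carbachol (EC80).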
On the technique in general: Quantitative high-throughput screening tests each substance at several concentrations.

Test [2] has the same target. The test can be described thus: qHTS Assay for Antagonists of Acetylcholine Muscarinic M1 Receptor: Measurement of IP-One Response (AID 944). Note: nearly all actives have a fitted effect of over 75% in size. Note: potency is the fitted concentration of half-maximal effect. Summed up: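 Antagonist mode with rat M1 receptor transfected into CHO cells. Compound is added first for 10 min, carbachol at its EC80 follows for 30 min, and lysis reagents then allow TR-FRET detection of accumulated IP1.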
In test [3] the target is Pyruvate kinase (Leishmania mexicana) (UniProt Q27686). As to the kind of experiment: qHTS Validation Assay for Inhibitors of Leishmania Mexicana Pyruvate Kinase (AID 945). Put shortly:
(§1)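 qHTS eight-point titrations against 0.2 nM LmPYK (E451W) in imidazole buffer pH 7.2 with 0.5 mM PEP, 0.1 mM ADP; 1 h, room temperature. Readout: PKLight luminescence, normalized to neutral DMSO wells.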

The target of test [4] is Pyruvate kinase PKM (Homo sapiens) (UniProt P14618). As to the kind of experiment: qHTS Assay for Activators of Human Muscle Pyruvate Kinase (AID 954; active = well fitted curve in the direction sought with a large enough effect, not every such curve was filed as active). Summed up: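 Screening used highly purified human pyruvate kinase M2 under submaximal activity, with PEP at its Km and ADP below Km. After an hour at room temperature, ATP was read by luciferase luminescence.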
In test [5] the target is Pyruvate kinase (Leishmania mexicana) (UniProt Q27686). The test can be described thus: qHTS Validation Assay for Activators of Leishmania Mexicana Pyruvate Kinase (AID 959). Put shortly:
as §1

Inconclusive results are not listed. Entries that show only a call come without a potency. Calls of active or inactive are those of the source. Unless noted, calls come from the whole dose curve; as a rule, active = well fitted curve in the direction sought with a large enough effect; inconclusive = small, poorly fitted or top-dose-only effect, or another doubt; inactive = no such curve, though single readings can be large; an effect the other way counts as inactive or inconclusive.

Chain of Muscarinic acetylcholine receptor M1 (Rattus norvegicus) (P08482 whole entry, looked up): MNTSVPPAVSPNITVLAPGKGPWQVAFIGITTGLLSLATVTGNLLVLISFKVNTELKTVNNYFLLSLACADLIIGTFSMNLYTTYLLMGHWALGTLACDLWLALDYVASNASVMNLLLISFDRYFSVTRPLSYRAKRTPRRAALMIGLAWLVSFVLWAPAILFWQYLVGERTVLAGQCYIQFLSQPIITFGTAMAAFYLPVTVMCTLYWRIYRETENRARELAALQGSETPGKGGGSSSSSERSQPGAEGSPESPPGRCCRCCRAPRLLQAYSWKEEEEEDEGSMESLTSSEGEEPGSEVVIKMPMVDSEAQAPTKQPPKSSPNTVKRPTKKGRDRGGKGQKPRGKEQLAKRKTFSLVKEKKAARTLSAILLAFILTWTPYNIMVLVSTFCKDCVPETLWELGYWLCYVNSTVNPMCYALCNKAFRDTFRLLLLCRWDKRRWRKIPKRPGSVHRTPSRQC
Chain of Pyruvate kinase PKM (Homo sapiens) (P14618 whole entry, looked up): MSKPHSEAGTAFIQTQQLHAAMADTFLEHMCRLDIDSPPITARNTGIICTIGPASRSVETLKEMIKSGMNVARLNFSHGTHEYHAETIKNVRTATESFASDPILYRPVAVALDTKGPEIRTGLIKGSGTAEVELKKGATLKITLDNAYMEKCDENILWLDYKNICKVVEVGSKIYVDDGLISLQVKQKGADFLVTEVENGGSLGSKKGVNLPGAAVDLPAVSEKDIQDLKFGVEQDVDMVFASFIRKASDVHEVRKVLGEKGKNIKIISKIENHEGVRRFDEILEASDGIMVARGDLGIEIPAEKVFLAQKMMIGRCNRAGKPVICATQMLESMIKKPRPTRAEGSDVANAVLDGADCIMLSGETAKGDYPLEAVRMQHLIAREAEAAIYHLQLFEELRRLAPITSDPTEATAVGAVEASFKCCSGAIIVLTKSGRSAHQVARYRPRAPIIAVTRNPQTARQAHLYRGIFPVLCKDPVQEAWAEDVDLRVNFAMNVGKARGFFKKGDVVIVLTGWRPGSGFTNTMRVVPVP
Chain of Pyruvate kinase (Leishmania mexicana) (Q27686 2-499 E452W): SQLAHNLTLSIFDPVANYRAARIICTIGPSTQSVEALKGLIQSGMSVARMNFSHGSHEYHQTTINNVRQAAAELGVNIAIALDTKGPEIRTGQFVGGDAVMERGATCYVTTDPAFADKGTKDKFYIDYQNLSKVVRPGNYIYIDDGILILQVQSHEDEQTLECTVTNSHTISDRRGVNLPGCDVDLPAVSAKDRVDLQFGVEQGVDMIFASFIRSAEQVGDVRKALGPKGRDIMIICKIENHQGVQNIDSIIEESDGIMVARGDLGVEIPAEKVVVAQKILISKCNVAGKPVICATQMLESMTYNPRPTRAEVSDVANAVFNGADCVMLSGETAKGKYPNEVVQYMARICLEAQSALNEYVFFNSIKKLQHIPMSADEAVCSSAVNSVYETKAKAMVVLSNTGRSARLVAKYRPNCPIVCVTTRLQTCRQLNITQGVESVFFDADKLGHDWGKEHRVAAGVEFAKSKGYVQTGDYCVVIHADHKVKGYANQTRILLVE

Turning to `C[N+]1(C)CCC(OC(=O)C(c2ccccc2)c2ccccc2)CC1`, the figures for the Potency in test [1] and in test [2] were 15.8 nM (active) and 11.2 nM (active), respectively. The Potency entry in test [3] was “inactive”. Besides, the call in test [4] was inactive.

With `O=C(O)[C@@H]1C[C@@H](C(=O)O)N1`, the Potency entry in test [1], in test [2] and in test [3] was “inactive” each time. In addition, the compound was called inactive in test [4].

With `N[C@@H](CC(=O)O)C(=O)O`, the Potency entry in test [1], in test [2] and in test [3] was “inactive” each time. Also, the compound was classed as inactive in test [4].

Take `N#C/C(=C\c1c[nH]c2ccccc12)C(=O)c1ccc(O)c(O)c1`: the Potency result in test [1], in test [2] and in test [3] was “inactive” throughout. Also, in test [4], the outcome was inactive.

On to `O=c1[nH]c2ccccc2n1CCCN1CCN(C(c2ccccc2)c2ccccc2)CC1`, for which the Potency in test [1] was 5010 nM (active); in test [2], 15800 nM (active). For the same compound, the Potency entry in test [3] was “inactive”. Besides, the outcome in test [4] was inactive.

In the case of `O=C(Nc1cccc(C(=O)Nc2ccc(S(=O)(=O)O)c3cc(S(=O)(=O)O)cc(S(=O)(=O)O)c23)c1)Nc1cccc(C(=O)Nc2ccc(S(=O)(=O)O)c3cc(S(=O)(=O)O)cc(S(=O)(=O)O)c23)c1`, the Potency entry in test [1] and in test [3] was “inactive” throughout. In test [4], the compound was classed as inactive. Further, the Potency in test [5] is 398 nM (active).

With `C=C[C@H]1CN2CC[C@@H]1C[C@@H]2[C@@H](O)c1ccnc2ccc(OC)cc12`, the Potency result in test [2] and in test [3] was “inactive” each time. In addition, in test [4], the compound was called inactive.

`COc1cccc(C(=O)NCCN2CCN(c3ccc(Cl)cc3)CC2)c1`: in test [3], the Potency entry is “inactive”. Also, in test [4], the result was inactive.

Take `CC(C)Cc1ccc([C@H](C)C(=O)O)cc1`: the Potency entry in test [3] is “inactive”. Also, the compound was classed as inactive in test [4].

On to `Clc1ccc(N2CCN(Cc3c[nH]c4ncccc34)CC2)cc1`, for which the Potency entry in test [2] and in test [3] was “inactive” in each case. Also, the outcome in test [4] was inactive.

Take `Cn1c(=O)c2[nH]c(-c3ccccc3)nc2n(C)c1=O`: the Potency entry in test [2] and in test [3] was “inactive” throughout. Also, in test [4], the result was inactive.

Consider `Ic1ccc(N2CCN(Cc3c[nH]c4ncccc34)CC2)cc1`, for which the Potency entry in test [3] was “inactive”. For the same compound, the outcome in test [4] was inactive.

The values are drawn from PubChem BioAssay (NCATS).
